The list is not random: actives were taken first. Their share in the collection is about 2.4%.
AmpC det inh = blocks E. coli AmpC beta-lactamase in presence of detergent; P00811; purified AmpC, nitrocefin hydrolysis with detergent; Potency, µM (titrated, usually from 28.7 µM); 0.09% of 71,000 active; AID 584; active = well fitted curve in the direction sought with a large enough effect; inconclusive = small, poorly fitted or top-dose-only effect
Target sequence (P00811 whole entry, looked up): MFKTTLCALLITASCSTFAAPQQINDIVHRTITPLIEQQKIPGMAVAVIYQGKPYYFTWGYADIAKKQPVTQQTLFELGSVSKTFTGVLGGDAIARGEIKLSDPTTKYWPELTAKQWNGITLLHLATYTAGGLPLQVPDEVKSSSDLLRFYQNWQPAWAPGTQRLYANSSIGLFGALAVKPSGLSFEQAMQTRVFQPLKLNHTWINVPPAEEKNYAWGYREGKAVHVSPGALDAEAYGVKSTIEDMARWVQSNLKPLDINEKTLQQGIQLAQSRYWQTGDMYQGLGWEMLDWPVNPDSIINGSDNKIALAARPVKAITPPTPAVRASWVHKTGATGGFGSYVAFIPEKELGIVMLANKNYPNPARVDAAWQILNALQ
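E. coli AmpC (5.3 nM) in 20 mM phosphate pH 7.0 with 0.01% Triton X-100, preincubated 15 min RT with compound; nitrocefin (2 uL of 800 uM stock) hydrolysis followed by 480 nm absorbance every 20 s over 4 min.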
AmpC nodet inh = AmpC beta-lactamase inhibition, detergent-free assay | P00811 | AmpC nitrocefin hydrolysis, absorbance 480 nm, no detergent | Potency, µM (doses to about 28.7 µM) | 1.8% of 71,000 active | AID 585
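AmpC in 20 mM phosphate buffer pH 7.0 was preincubated 15 min at room temperature with compounds. Nitrocefin (800 uM stock) was then added and hydrolysis followed at 480 nm every 20 s for 4 min.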
LT uptake inh = blocks cellular internalization of anthrax lethal toxin. Cells, anthrax lethal toxin internalization, FRET ratio (460/530). AID 912. 0.67% of 70,000 active. Potency, µM (titrated, usually from 40 µM), hits mostly inhibitors; also: nearly all actives have a fitted effect of over 50% in size
Prx2 Sm inh = inhibitors of Schistosoma mansoni peroxiredoxin 2. Potency, µM. 0.07% of 65,000 active. S. mansoni Prx2 activity coupled to TGR/GSH (TGR is thioredoxin glutathione reductase), NADPH fluorescence loss, qHTS. AID 448
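qHTS, coupled TGR/Prx2 format; 15 min compound preincubation at RT; reaction started with H2O2 (2.5 mM aliquot); kinetic NADPH fluorescence decrease, ex 365/em 450 nm.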
Large screens that a line does not name were inactive; [ ] = dose if it differs, or a comment. Unless noted, calls follow the shape of the full dose curve.

N#Cc1cccc(-c2cc(NCc3cccs3)ncn2)c1	none
COc1ccc2c(c1)CCc1c(C(=O)NCc3ccc(F)cc3)noc1-2	AmpC nodet inh 4µM[single pt active], LT uptake inh inconclusive
O=C1C[C@H]2OCCC=C3CN4CC[C@@]56c7ccccc7N1[C@@H]5[C@H]2[C@H]3C[C@@H]46	LT uptake inh inconclusive
Cc1cc(-c2ccc(N=Nc3ccc4c(S(=O)(=O)O)cc(S(=O)(=O)O)c(N)c4c3O)c(C)c2)ccc1N=Nc1ccc2c(S(=O)(=O)O)cc(S(=O)(=O)O)c(N)c2c1O	AmpC det inh inconclusive, AmpC nodet inh inconclusive, LT uptake inh inconclusive
O=C=Nc1ccc(Cc2ccc(N=C=O)cc2)cc1	AmpC nodet inh 16µM (no result: Prx2 Sm inh)
COc1cccc(-c2nn(C)c3sc(C(=O)NCc4ccco4)cc23)c1	none
O=C(CN1CC(c2ccccc2)CC1=O)NCc1ccc(F)cc1 (stereo not drawn)	AmpC nodet inh 4µM[single pt active]
CCN(CCCNC(=O)Cn1ncc2c(=O)oc3ccccc3c21)c1cccc(C)c1	AmpC nodet inh 2µM[single pt active]
Cc1ccc(CNC(=O)c2cc3c(-c4ccc(Cl)cc4)nn(C)c3s2)o1	AmpC nodet inh 4µM[single pt active]
COc1ccccc1-c1nccc(Nc2ccc(F)cc2)n1	none
COc1ccc(NC(=O)CN2CC(c3ccccc3)CC2=O)cc1OC (stereo not drawn)	AmpC nodet inh 4µM[single pt active]
CCn1c(NC(=O)c2cccc(Cn3cc(Cl)cn3)c2)nc2ccccc21	AmpC nodet inh 4µM[single pt active]
N#Cc1c(-c2ccccc2)cc(-c2ccco2)c(C#N)c1N	AmpC nodet inh 6.3µM, LT uptake inh inconclusive (no result: Prx2 Sm inh)
CN(C)c1cc(NC(=O)CN2CCOCC2)c2ccccc2n1	AmpC nodet inh 4µM[single pt active]
CCOC(=O)c1ccc(NC2c3ccccc3C(=O)N2c2cccnc2)cc1 (stereo not drawn)	none
O=C1C(Cl)=C(Cl)C(=O)C(Cl)=C1Cl	AmpC nodet inh 13µM, LT uptake inh inconclusive (no result: Prx2 Sm inh)
CCC(C)NC(=O)CS(=O)Cc1nc(-c2cccc(OC)c2)oc1C (stereo not drawn)	AmpC nodet inh 4µM[single pt active]
N#CC(C#N)=NNc1ccc(OC(F)(F)F)cc1	LT uptake inh 0.5µM (no result: AmpC det inh, AmpC nodet inh, Prx2 Sm inh)
COc1ccc2c(c1)CCc1c(C(=O)Nc3cc(C)n(Cc4ccc(Cl)cc4)n3)noc1-2	AmpC nodet inh 7.9µM
CCCCCCC#CC1C=CC(Oc2ccc(C=O)cc2)C(CO)O1 (stereo not drawn)	none (no result: AmpC det inh, AmpC nodet inh, Prx2 Sm inh)
COC(=O)c1sc2nc(-c3ccco3)ccc2c1N	none
CC(=O)c1cc2c(cc1NC(=O)CN1CCN(C(=O)c3ccco3)CC1)OCO2	AmpC nodet inh 4µM[single pt active]
COc1cccc(NC(=O)n2nc(N)cc2-c2ccc(Cl)cc2)c1	AmpC nodet inh 4µM[single pt active], LT uptake inh inconclusive
COC(=O)[C@@H]1C[C@H]1[C@@H](NC(=O)OCc1ccccc1)c1ccccc1	none
Cn1c(C(=O)NCCN2CCN(Cc3ccccc3)CC2)cc2c(=O)n(C)c3ccccc3c21	AmpC nodet inh inconclusive
O=S(=O)(NCCO)c1cc[c]([Sb](=[O])([OH])[OH])cc1	none
CCOC(=O)N1CCN(CC(=O)Nc2cc3c(cc2C(C)=O)OCO3)CC1	none
NC[C@H](O)c1cc(O)c(O)cc1F	none
Cc1ccnc(N2C(=O)c3ccccc3C2Nc2cccc(C)c2C)c1 (stereo not drawn)	none
CCN1CCCC1CNC(=O)c1cc2c(-c3ccc(Cl)cc3)nn(C)c2s1 (stereo not drawn)	AmpC nodet inh 4µM[single pt active], LT uptake inh 4µM
C[C@H](O)[C@H](O)[C@@H](O)c1cnc2nc(N)[nH]c(=O)c2n1	LT uptake inh inconclusive
CC1CCN(CCCNC(=O)c2cc3c(=O)n(C)c4ccccc4c3n2C)CC1	LT uptake inh 6.3µM
CCOC(=O)N1CCC(NC(=O)c2cc3c(-c4ccc(Cl)cc4)nn(C)c3s2)CC1	AmpC nodet inh 4µM[single pt active]
O=C(Cc1cccs1)Nc1nnc(CCc2ccccc2)s1	none
COCCCNCC(=O)Nc1ccc(OC(F)(F)F)cc1	none
CC(C)(C)OC(=O)N[C@@H](Cc1ccccc1)c1nnc(S(=O)(=O)Cc2ccccc2)o1	AmpC det inh 13µM, AmpC nodet inh 3.2µM, LT uptake inh 7.9µM (no result: Prx2 Sm inh)
COc1ccc(Cc2nnc(NC(=O)Cc3cccs3)s2)cc1OC	AmpC nodet inh 13µM
CCOC(=O)C1C(=O)Oc2ccc3ccccc3c2C1C1CCOC1=O (stereo not drawn)	AmpC nodet inh 4µM[single pt active]
Cn1c(NC(=O)c2cccc(Cn3cc(Cl)cn3)c2)nc2ccccc21	none
Cc1cc(NC(=O)Cn2c(=O)n(Cc3ccccc3)c(=O)c3ccccc32)no1	AmpC nodet inh 10µM
CN(C)c1ccc(-c2nc(NCCc3cnc[nH]3)c3ccccc3n2)cc1	LT uptake inh inconclusive
CCC(=O)n1nc(-c2ccco2)nc1SCc1ccccc1	none
Cn1c(C(=O)NCC2CCCO2)cc2c(=O)n(C)c3ccccc3c21 (stereo not drawn)	AmpC nodet inh 4µM[single pt active]
CN(C)c1ccc(/C=C2/C(=O)Nc3ccccc32)cc1	LT uptake inh 13µM
CC(C)NC(=O)c1cc2c(-c3ccc(Cl)cc3)nn(C)c2s1	AmpC nodet inh 0.79µM[single pt active]
CN1C[C@H](C(=O)N[C@]2(C)O[C@@]3(O)[C@H]4CCCN4C(=O)[C@@H](Cc4ccccc4)N3C2=O)C[C@H]2c3cccc4[nH]cc(c34)C[C@@H]21	none
CCCCC(CC)CNCC(CC)CCCC (stereo not drawn)	none (no result: Prx2 Sm inh)
CCCNC(=O)c1noc2c1CCc1ccccc1-2	AmpC nodet inh 3.2µM[single pt active]
CC1=C(C(=O)OCc2ccccc2)C(C2CC2)NC(=O)N1CCCCCC(=O)O (stereo not drawn)	LT uptake inh inconclusive (no result: Prx2 Sm inh)
CN1CCN(c2cc3c(c4c2[nH]c2ccccc24)C(=O)CC(C)(C)C3)CC1	AmpC nodet inh 3.2µM[single pt active], LT uptake inh inconclusive
CCCCNC(=O)c1cc2c(-c3ccc(Cl)cc3)nn(C)c2s1	none (no result: Prx2 Sm inh)
CCOC(=O)c1c(CN(CC)CC)oc2cc(Br)c(O)cc12	AmpC nodet inh 4µM[single pt active], LT uptake inh inconclusive
N#Cc1ccc(NC(=O)Nc2ccc(Cl)cc2)cc1	AmpC nodet inh inconclusive, LT uptake inh 4µM
COCCCNC(=O)Cn1ncc2c(=O)oc3ccccc3c21	none
CCC(C)[C@@H](NC(=O)OC(C)(C)C)c1nnc(S(=O)(=O)Cc2cccc(C)c2)o1 (stereo partly drawn)	AmpC det inh 4µM, AmpC nodet inh 7.9µM, LT uptake inh inconclusive
O=C(CCc1nc2ccccc2[nH]1)NC1CCCCC1	AmpC nodet inh 4µM[single pt active]
CN1CCN(CCCNC(=O)c2cc3c(=O)n(C)c4ccccc4c3s2)CC1	LT uptake inh 10µM
Cc1ccc(-c2nnc3n2N=C(c2ccccc2)CS3)cc1	none
CC(C)(C)OC(=O)N[C@@H](Cc1ccccc1)c1nnc(SCC(=O)O)o1	LT uptake inh inconclusive
CC(C)OCCCNC(=O)c1cc2c(=O)n(C)c3ccccc3c2n1C	none
Cc1cccc(-c2nc(CS(=O)CC(=O)N3CCN(C)CC3)c(C)o2)c1 (stereo not drawn)	AmpC nodet inh 4µM[single pt active]
O=C(CN1CCN(Cc2ccc(F)cc2)C1=O)NCc1cccs1	none
COCCNC(=O)c1cc2c(-c3ccc(Cl)cc3)nn(C)c2s1	none

Screening results as filed in PubChem.
